Reference: PubChem BioAssay (NCI)
About 79,000 compounds went through this panel and 15% of them were active in at least one assay; those are over-represented in the sample as a whole. Activity calls are given as the source filed them. Cut-off read from the data, not from the text of the source: active = growth inhibition above about 70%; inactive = the rest.

Assays:
[1] = NCI Yeast Anticancer Drug Screen. Data for the rad52 strain (AID 147);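 note: 0% = growth of vehicle-treated control cultures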; conditions: S. cerevisiae rad52 mutant growth inhibition, hits give high values
Summary of the method: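 Read-out: growth inhibition versus vehicle-treated controls. Cells were a DNA repair-deficient yeast strain treated with compounds.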

[2] = NCI Yeast Anticancer Drug Screen. Data for the rad50EPP+ strain (AID 151);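 note: 0% = growth of vehicle-treated control cultures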; conditions: S. cerevisiae rad50 mutant strain, hits give high values
Summary of the method: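 Growth inhibition read against vehicle controls in rad50EPP+ yeast, a strain altered in DNA damage repair, after compound exposure.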

[3] = NCI Yeast Anticancer Drug Screen. Data for the mgt1 strain (AID 153); conditions: S. cerevisiae mgt1 mutant growth inhibition, hits give high values
Summary of the method: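 mgt1 yeast grown with test compound; read-out is growth inhibition versus vehicle-treated cultures.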

[4] = NCI Yeast Anticancer Drug Screen. Data for the rad50 strain (AID 155);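 note: 0% = growth of vehicle-only cultures of the same strain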; conditions: S. cerevisiae rad50 strain growth inhibition, hits give high values
Summary of the method: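 Growth of the mutant yeast was measured after compound exposure and referenced to vehicle-treated cultures.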

[5] = NCI Yeast Anticancer Drug Screen. Data for the mec2-1 strain (AID 157); conditions: S. cerevisiae mec2-1 strain, hits give high values
Summary of the method: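 Yeast mec2-1 mutant treated with compound. Readout: growth inhibition vs vehicle controls.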

[6] = NCI Yeast Anticancer Drug Screen. Data for the rad14 strain (AID 159);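 note: 0% = growth of vehicle-treated control cultures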; conditions: S. cerevisiae rad14 strain growth inhibition, hits give high values
Summary of the method: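 Here, inhibition of yeast growth was measured after compound exposure, using a strain with a genetic defect in DNA damage repair and vehicle-treated cultures as the reference.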

[7] = NCI Yeast Anticancer Drug Screen. Data for the sgs1 mgt1 strain (AID 161);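 note: 0% = growth of cultures given vehicle only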; conditions: S. cerevisiae sgs1 mgt1 strain, hits give high values
Summary of the method: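 Mutant yeast exposed to compound; growth scored against vehicle-only wells.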

[8] = NCI Yeast Anticancer Drug Screen. Data for the CLN2oe strain (AID 163);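 note: 0% = growth of vehicle-only control cultures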; conditions: S. cerevisiae CLN2oe strain, hits give high values
Summary of the method: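 Read-out: yeast growth inhibition, expressed relative to vehicle-only controls. The strain bears an engineered cell-cycle alteration.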

[9] = NCI Yeast Anticancer Drug Screen. Data for the cln2 rad14 strain (AID 165);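 note: 0% = growth equal to vehicle treated cultures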; conditions: S. cerevisiae cln2 rad14 strain, hits give high values
Summary of the method: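 cln2 rad14 yeast strain; compound exposure; growth inhibition read vs vehicle controls.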

[10] = NCI Yeast Anticancer Drug Screen. Data for the bub3 strain (AID 167); conditions: S. cerevisiae bub3 mutant strain, hits give high values
Summary of the method: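 Whole-cell yeast assay. The mutant strain was incubated with compounds, and growth inhibition was determined by comparison with vehicle-treated cells.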

[11] = NCI Yeast Anticancer Drug Screen. Data for the mlh1 strain (AID 171);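 note: 0% = growth of vehicle-treated control cultures of the same strain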; conditions: S. cerevisiae mlh1 strain growth inhibition, hits give high values
Summary of the method: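 Read-out: growth inhibition versus vehicle controls. Strain: engineered yeast with a defined DNA repair or cell cycle defect, compound-treated.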

[12] = NCI Yeast Anticancer Drug Screen. Data for the mlh1 rad18 strain (AID 175); conditions: S. cerevisiae mlh1 rad18 strain growth inhibition, hits give high values
Summary of the method: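 Yeast w/ defined DNA-repair lesions; compound exposure; growth vs vehicle controls → % inhibition.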

[13] = NCI Yeast Anticancer Drug Screen. Data for the rad18 strain (AID 177); conditions: S. cerevisiae rad18 mutant growth inhibition, hits give high values
Summary of the method: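 Readout: growth inhibition vs vehicle controls. Cells: genetically altered yeast strain, DNA repair defect.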

[14] = at 5.0 µM (retest, dose inferred, filed as 0.5)
[15] = at 50.0 µM (retest, dose inferred, filed as 5.0)

Measured: growth inhibition

O=S(=O)(c1cc(Cl)ccc1O)c1cc(Cl)ccc1O
active: [1]; at 3.7 µM 91% | [1]; at 11.0 µM 99% | [1]; at 33.0 µM 99% | [1]; at 100.0 µM 99% | [3]; at 3.7 µM 92% | [3]; at 11.0 µM 99% | [3]; at 33.0 µM 99% | [3]; at 100.0 µM 99% | [4]; at 3.7 µM 91% | [4]; at 11.0 µM 98% | [4]; at 33.0 µM 97% | [4]; [15] 99% | [4]; at 50.0 µM 99.5% | [4]; at 100.0 µM 99% | [5]; at 3.7 µM 93% | [5]; at 11.0 µM 99% | [5]; at 33.0 µM 98% | [5]; [15] 100% | [5]; at 50.0 µM 99.7% | [5]; at 100.0 µM 100% | [6]; at 3.7 µM 96% | [6]; at 11.0 µM 99% | [6]; at 33.0 µM 99% | [6]; at 100.0 µM 100% | [7]; [14] 75% | [7]; [15] 100% | [7]; at 50.0 µM 99.5% | [8]; at 3.7 µM 89% | [8]; at 11.0 µM 99% | [8]; at 33.0 µM 100% | [8]; at 100.0 µM 99% | [9]; [15] 99% | [9]; at 50.0 µM 98.9% | [10]; at 3.7 µM 91% | [10]; at 11.0 µM 98% | [10]; at 33.0 µM 99% | [10]; [15] 99% | [10]; at 50.0 µM 99.4% | [10]; at 100.0 µM 99% | [11]; at 3.7 µM 85% | [11]; at 11.0 µM 99% | [11]; at 33.0 µM 99% | [11]; at 100.0 µM 99% | [12]; [14] 82% | [12]; [15] 99% | [12]; at 50.0 µM 99.7% | [13]; at 3.7 µM 84% | [13]; at 11.0 µM 98% | [13]; at 33.0 µM 99% | [13]; at 100.0 µM 99%
inactive: [1]; at 1.2 µM 24% | [2]; at 1.2 µM -1% | [2]; at 3.7 µM 5% | [2]; at 11.0 µM 12% | [2]; at 33.0 µM 14% | [2]; at 100.0 µM 45% | [3]; at 1.2 µM 15% | [4]; at 1.2 µM 27% | [4]; [14] 52% | [5]; at 1.2 µM 30% | [5]; [14] 35% | [6]; at 1.2 µM 9% | [8]; at 1.2 µM 23% | [9]; [14] 23% | [10]; at 1.2 µM 20% | [10]; [14] 48% | [11]; at 1.2 µM 21% | [13]; at 1.2 µM 26%
